The source of these data is PubChem BioAssay (NCI).

The panel holds about 83,000 compounds, 20% with a hit somewhere; the sample as a whole holds those more often.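 Cells were grown in 96-well plates and exposed to the test compound at a single concentration for 48 hours; results are reported as percent growth, with values below 10 considered active.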 Unmarked numbers belong to inactive results. Active and inactive are the calls of the source.

Among the test systems are DU-145 prostate; K-562 leukemia; MALME-3M melanoma; MDA-MB-231 breast; SF-268 CNS; SF-295 CNS; SF-539 CNS; UACC-257 melanoma; M14 melanoma.
Common to all, as to assay: NCI-60 one-dose screen, 48 h (100 = growth as untreated, 0 = no growth, -100 = all killed)
Details in all cases: 10 µM

Turning to `NS(=O)(=O)c1ccc(NC(=O)CSc2ccc(-c3ccc(Cl)cc3)nn2)c(Br)c1`, the growth in the test with DU-145 prostate was 32.5%; with K-562 leukemia, 74.6%; in the test with MALME-3M melanoma, 29.2%; in the test with MDA-MB-231 breast, 8.72% (active); in the test with SF-268 CNS, 27.9%; in the test on SF-295 CNS, 3.43% (active). The growth is 28.4% with SF-539 CNS, 75.5% with UACC-257 melanoma and 85.1% with M14 melanoma.
With `Nc1nc(Nc2ccccc2)nn1Cc1c(Cl)cccc1Cl`, the growth in the test on DU-145 prostate is 48%; in the test on K-562 leukemia it was 12.8%; in the test with MALME-3M melanoma, 31.4%; with MDA-MB-231 breast, 24.1%; in the test with SF-268 CNS, 50%; in the test on SF-295 CNS it was 46.6%. Further, the figures for the growth with SF-539 CNS, in the test on UACC-257 melanoma and in the test with M14 melanoma were 37.6%, 69.7% and 35.5%, respectively.
Consider `Cc1noc2c(Cc3ccccc3)nn(CC(=O)N/N=C/c3ccc(Br)cc3)c(=O)c12`, for which the growth in the test with DU-145 prostate was 61.1%; in the test with K-562 leukemia, 87.2%; in the test on MALME-3M melanoma, 64.9%; in the test on MDA-MB-231 breast, 20.6%; in the test on SF-268 CNS it was 75.5%; in the test with SF-295 CNS it was 50.6%. Further, the figures for the growth in the test with SF-539 CNS, in the test with UACC-257 melanoma and with M14 melanoma were 74.4%, 101% and 101%, respectively.
For the compound `COC(=O)c1c(C(=O)OC)c2n(c1C)[C@@H]([C@@H](C)[C@H]1CC[C@H]3[C@@H]4CCC5=CC(=O)CC[C@]5(C)[C@H]4CC[C@]13C)SC2`, the growth was 57.8% in the test with DU-145 prostate; 15.7% with K-562 leukemia; 62.5% in the test on MALME-3M melanoma; 56.7% in the test with MDA-MB-231 breast; 56.4% with SF-268 CNS; 24.7% in the test on SF-295 CNS. The growth in the test on SF-539 CNS was 59%; with UACC-257 melanoma, 19.5%; in the test on M14 melanoma, 25.2%.
Take `COc1ccc(Nc2nc(N)n(Cc3cccc(Br)c3)n2)cc1`: the growth with DU-145 prostate is 22.6%; in the test with K-562 leukemia, 7.86% (active); in the test on MALME-3M melanoma, -25% (active); in the test on MDA-MB-231 breast, -5.79% (active); in the test with SF-268 CNS, 16%; in the test with SF-295 CNS, 4.42% (active). Further, the growth with SF-539 CNS was -3.08% (active); in the test with UACC-257 melanoma it was 6.73% (active); in the test on M14 melanoma, 0.65% (active).
Turning to `COc1ccc(C(=O)/C=C/c2cc(F)cc(C(F)(F)F)c2)cc1S(N)(=O)=O`, the growth with DU-145 prostate is 14.1%; in the test with K-562 leukemia, 5.44% (active); in the test on MALME-3M melanoma, -64.2% (active); in the test on MDA-MB-231 breast, -90.5% (active); in the test with SF-268 CNS, 20.8%; in the test on SF-295 CNS it was -47.5% (active). The figures for the growth with SF-539 CNS, in the test with UACC-257 melanoma and with M14 melanoma were -77.8% (active), -9.77% (active) and -68.4% (active), respectively.
On to `CC[C@]12C=CCN3CC[C@@]4(c5cc(C#CCNc6ccc(C)c(Nc7nccc(-c8cccnc8)n7)c6)c(OC)cc5N(C)[C@H]4[C@@](O)(C(=O)OC)[C@@H]1OC(C)=O)C32` (some centres not stated), for which the growth in the test with DU-145 prostate is 59.7%; with K-562 leukemia, 35.1%; with MALME-3M melanoma, 61.1%; in the test on MDA-MB-231 breast it was 39.6%; in the test with SF-268 CNS, 57.9%; in the test with SF-295 CNS, 39.5%. The results for the growth with SF-539 CNS, in the test with UACC-257 melanoma and in the test on M14 melanoma were 8.99% (active), 70.2% and 45.1%, respectively.
For `CN1C(=O)N(C)C2SC(N/N=C/c3cccs3)=NC21` (configuration not stated), the growth in the test with DU-145 prostate was 49.5%; with K-562 leukemia, 11.8%; in the test on MALME-3M melanoma, 24.6%; in the test on MDA-MB-231 breast, 27.3%; in the test with SF-268 CNS it was 35.7%; with SF-295 CNS it was 7.99% (active). The growth in the test with SF-539 CNS is 4.32% (active); in the test on UACC-257 melanoma it was 50.3%; in the test with M14 melanoma it was 7.65% (active).
Take `CCOC(=O)c1sc(N/N=C(\C)c2ccc3c(c2)Nc2ccccc2S3)nc1C`: the growth with DU-145 prostate is 44.9%; in the test with K-562 leukemia, 1.72% (active); with MALME-3M melanoma it was 31.9%; with MDA-MB-231 breast, 18.5%; in the test on SF-268 CNS, 56.9%; in the test on SF-295 CNS, -14.9% (active). Besides, the growth in the test on SF-539 CNS was 33.8%; in the test with UACC-257 melanoma, 35.8%; with M14 melanoma it was 19.4%.
Turning to `CCOC(=O)C(Cc1ccccc1)N1C(=O)/C(=C/N2N=C(c3ccc(OC)cc3)CC2c2ccc3ccccc3c2)SC1=S` (configuration not stated), the growth is 30.7% in the test with DU-145 prostate; 11.9% in the test with K-562 leukemia; -27.2% (active) with MALME-3M melanoma; 3.55% (active) in the test with MDA-MB-231 breast; 30.2% in the test on SF-268 CNS; -78.2% (active) in the test with SF-295 CNS. The growth in the test on SF-539 CNS was -27.2% (active); with UACC-257 melanoma it was 1.02% (active); with M14 melanoma, 7.24% (active).
Take `Cc1ccc(C(=O)NNC(=O)CSc2nc3ccccc3c(=O)[nH]2)cc1`: the growth in the test on DU-145 prostate is 105%; with K-562 leukemia, 97.6%; with MALME-3M melanoma it was 91.7%; in the test on MDA-MB-231 breast, 91.1%; in the test on SF-268 CNS it was 101%; in the test on SF-295 CNS, 96.3%. Further, the growth in the test with SF-539 CNS is 98.7%; in the test with UACC-257 melanoma it was 105%; in the test on M14 melanoma, 108%.
For the compound `COc1cc(C2CC(c3ccc(C)cc3)=Nc3c(N)nc(N)nc3N2)ccc1Oc1nc(Nc2ccc(F)cc2)nc(N(C)C)n1` (configuration not stated), the growth in the test with DU-145 prostate was 53.7%; with K-562 leukemia it was 19.8%; in the test with MALME-3M melanoma it was 64.8%; in the test on MDA-MB-231 breast, 38.7%; in the test with SF-268 CNS, 54.7%; in the test with SF-295 CNS, 68.8%. Further, the figures for the growth in the test with SF-539 CNS, with UACC-257 melanoma and in the test with M14 melanoma were 72.9%, 76.7% and 67.5%, respectively.
Take `OCc1[nH]nc2cc(Nc3ncc4ccc(Br)c(OC5CCC(O)CC5)c4n3)ccc12` (configuration not stated): the growth was 11.6% in the test with DU-145 prostate; 11.4% with K-562 leukemia; -63.4% (active) in the test with MALME-3M melanoma; -10.2% (active) with MDA-MB-231 breast; 7.67% (active) in the test with SF-268 CNS; -49.8% (active) in the test with SF-295 CNS. In addition, the growth in the test on SF-539 CNS is -83.3% (active); with UACC-257 melanoma, -18.2% (active); in the test with M14 melanoma, -58.9% (active).
